Consider five molecules from PubChem BioAssay (EPA / NIEHS).

Each structure is given as a SMILES string. Where “and” joins values, the source holds several entries; their conditions need not be identical. Equal values may be shown once. Some compounds were tested as several samples or in several runs, with calls that do not always agree. Calls of active or inactive are those of the source. The calls were made as follows: active = hit-call score of the fitted dose curve at least 0.9, where 1 is the maximum; inactive = score below 0.9.

Read-out in experiment [1]: Macrophage colony-stimulating factor (MCSF), CSF1 (gene 1435)
The experiment is described as follows: BSK_hDFCGF_MCSF: BioMAP Diversity Plus: hDFCGF Assay for Macrophage colony-stimulating factor (MCSF) Biomarker Activity (AID 2283060). To be noted: primary human foreskin fibroblasts; actives raise or lower the signal. The gist of the method: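 Human foreskin primary fibroblasts were treated with test chemical for 24 h, and M-CSF was then measured by ELISA. Data were fitted bidirectionally against DMSO as the negative control and activity baseline.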

Experiment [2] can be described thus: BSK_hDFCGF_SRB: Viability Assessment in the BioMAP Diversity Plus: hDFCGF Assay (AID 2283061).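 Also: cells exposed to compound for 24 h before the read.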 Conditions: primary human foreskin fibroblasts. The gist of the method:
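Human foreskin primary fibroblasts were treated with compound and assessed 24 h after dosing. Total protein was measured by sulforhodamine B staining (0.1% SRB after 10% TCA fixation, 560 nm read) as a cytotoxicity marker, with bidirectional fitting against DMSO baseline.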

Read-out in experiment [3]: TIMP metallopeptidase inhibitor 1 (TIMP1), TIMP1 (gene 7076)
The experiment is described as follows: BSK_hDFCGF_TIMP1: BioMAP Diversity Plus: hDFCGF Assay for TIMP metallopeptidase inhibitor 1 (TIMP1) Biomarker Activity (AID 2283062). To be noted: primary human foreskin fibroblasts; actives raise or lower the signal. The procedure, abridged: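 Primary human foreskin fibroblasts in the hDFCGF system were dosed with compound for 24 h, then TIMP-1 was measured by ELISA. Activity was fitted bidirectionally relative to DMSO control; parallel SRB staining assessed cytotoxicity.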

Read-out in experiment [4]: Monokine induced gamma interferon (MIG), CXCL9 (gene 4283)
The experiment is described as follows: BSK_hDFCGF_MIG: BioMAP Diversity Plus: hDFCGF Assay for Monokine induced gamma interferon (MIG) Biomarker Activity (AID 2283063). Conditions: primary human foreskin fibroblasts; actives raise or lower the signal. The gist of the method:
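ELISA read-out of MIG from primary human dermal fibroblasts 24 h post-dosing. Gain or loss of signal fitted bidirectionally, DMSO as baseline.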

Read-out in experiment [5]: Matrix Metallopeptidase 1 (MMP1), MMP1 (gene 4312)
Kind of experiment: BSK_hDFCGF_MMP1: BioMAP Diversity Plus: hDFCGF Assay for Matrix Metallopeptidase 1 (MMP1) Biomarker Activity (AID 2283064). To be noted: primary human foreskin fibroblasts; actives raise or lower the signal. The procedure, abridged:
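hDFCGF primary fibroblasts (human foreskin); chemical added; 24 h; MMP1 by ELISA; bidirectional fit vs DMSO.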

Read-out in experiment [6]: Vascular cell adhesion molecule 1 (VCAM1), VCAM1 (gene 7412)
The experiment is described as follows: BSK_hDFCGF_VCAM1: BioMAP Diversity Plus: hDFCGF Assay for Vascular cell adhesion molecule 1 (VCAM1) Biomarker Activity (AID 2283065).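 As to AC50: VCAM-1 protein level quantified by ELISA after 24 h chemical exposure.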 Conditions: primary human foreskin fibroblasts; actives raise or lower the signal. The procedure, abridged:
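Primary human foreskin fibroblasts (hDFCGF system) were dosed with chemical and VCAM-1 was measured by ELISA 24 h later. Bidirectional curve fitting used DMSO as negative control and activity baseline.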

Read-out in experiment [7]: Plasminogen activator inhibitor-1 (PAI1), SERPINE1 (gene 5054)
The experiment is described as follows: BSK_hDFCGF_PAI1: BioMAP Diversity Plus: hDFCGF Assay for Plasminogen activator inhibitor-1 (PAI1) Biomarker Activity (AID 2283066). To be noted: primary human foreskin fibroblasts; actives raise or lower the signal. The gist of the method: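 Primary dermal fibroblasts (human foreskin), hDFCGF system; compound 24 h; PAI-1 by ELISA; bidirectional fit vs DMSO control.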

Read-out in experiment [8]: Intercellular Adhesion Molecule 1 (ICAM1), ICAM1 (gene 3383)
The experiment is described as follows: BSK_KF3CT_ICAM1: BioMAP Diversity Plus: KF3CT Assay for Intercellular Adhesion Molecule 1 (ICAM1) Biomarker Activity (AID 2283067). Conditions: primary human keratinocytes with fibroblasts; actives raise or lower the signal. The gist of the method: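 Human keratinocyte plus foreskin fibroblast primary co-culture was exposed to chemical for 24 h. ICAM-1 was then quantified by ELISA, and the data were fit bidirectionally against DMSO as the negative control and baseline.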

Read-out in experiment [9]: Interferon-gamma inducible Protein 10 (IP10), CXCL10 (gene 3627)
The experiment is described as follows: BSK_KF3CT_IP10: BioMAP Diversity Plus: KF3CT Assay for Interferon-gamma inducible Protein 10 (IP10) Biomarker Activity (AID 2283068). Conditions: primary human keratinocytes with fibroblasts; actives raise or lower the signal. The procedure, abridged:
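In a primary skin co-culture of keratinocytes and fibroblasts, IP-10 is quantified by ELISA at 24 h after dosing. SRB staining of parallel wells monitors overt toxicity. Curves are fitted both directions against DMSO.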

A short description of experiment [10]: BSK_KF3CT_SRB: Viability Assessment in the BioMAP Diversity Plus: KF3CT Assay (AID 2283069).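 Also: fitted for both signal gain and loss against DMSO baseline.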 Conditions: primary human keratinocytes with fibroblasts. The gist of the method: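 Keratinocytes co-cultured with foreskin fibroblasts (human primary); chemical added, 24 h; fix 10% TCA, stain 0.1% SRB, A560. Bidirectional fit vs DMSO.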
Read-out in experiment [11]: Interleukin-1 alpha (IL1a), IL1A (gene 3552)
The experiment is described as follows: BSK_KF3CT_IL1a: BioMAP Diversity Plus: KF3CT Assay for Interleukin-1 alpha (IL1a) Biomarker Activity (AID 2283070). To be noted: primary human keratinocytes with fibroblasts; actives raise or lower the signal. The procedure, abridged: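 Chemicals were dosed onto co-cultured human keratinocytes and foreskin fibroblasts, IL-1a was quantified by ELISA at 24 h, and activity was fitted in both directions relative to DMSO controls.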

Read-out in experiment [12]: TIMP metallopeptidase inhibitor 2 (TIMP2), TIMP2 (gene 7077)
The experiment is described as follows: BSK_KF3CT_TIMP2: BioMAP Diversity Plus: KF3CT Assay for TIMP metallopeptidase inhibitor 2 (TIMP2) Biomarker Activity (AID 2283071). Conditions: primary human keratinocytes with fibroblasts; actives raise or lower the signal. The gist of the method:
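Cells: human keratinocytes co-cultured with foreskin fibroblasts. Treat with chemical, 24 h. Measure TIMP-2 by ELISA; fit curves bidirectionally vs DMSO baseline.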

Read-out in experiment [13]: C-C motif chemokine 2 (Homo sapiens) (UniProt P13500)
The experiment is described as follows: BSK_KF3CT_MCP1: BioMAP Diversity Plus: KF3CT Assay for Monocyte Chemoattractant Protein 1 (MCP1/CCL2) Biomarker Activity (AID 2283073). To be noted: primary human keratinocytes with fibroblasts; actives raise or lower the signal. The gist of the method:
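Human keratinocyte plus foreskin fibroblast primary co-culture exposed to chemical for 24 h. MCP-1 levels measured by ELISA. Bidirectional curve fitting relative to DMSO negative control as baseline.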

Read-out in experiment [14]: Matrix Metallopeptidase 9 (MMP9), MMP9 (gene 4318)
Kind of experiment: BSK_KF3CT_MMP9: BioMAP Diversity Plus: KF3CT Assay for Matrix Metallopeptidase 9 (MMP9) Biomarker Activity (AID 2283074).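 As to AC50: MMP9 protein level quantified by ELISA in the co-culture.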 To be noted: primary human keratinocytes with fibroblasts; actives raise or lower the signal. The gist of the method: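 Human keratinocyte/foreskin fibroblast co-culture; compound added; 24 h; MMP-9 by ELISA; bidirectional fit vs DMSO baseline.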

Read-out in experiment [15]: urokinase plasminogen activator (uPA), PLAU (gene 5328)
The experiment is described as follows: BSK_KF3CT_uPA: BioMAP Diversity Plus: KF3CT Assay for urokinase plasminogen activator (uPA) Biomarker Activity (AID 2283075). Conditions: primary human keratinocytes with fibroblasts; actives raise or lower the signal. The procedure, abridged:
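ELISA readout of uPA, analyzed for signal gain or loss relative to DMSO, from a human primary keratinocyte–foreskin fibroblast co-culture measured 24 h after chemical treatment.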

Read-out in experiment [16]: CD40, CD40 (gene 958)
Kind of experiment: BSK_LPS_CD40: BioMAP Diversity Plus: LPS Assay for CD40 Biomarker Activity (AID 2283076). To be noted: primary human HUVEC with PBMC; actives raise or lower the signal. The procedure, abridged: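 Primary human umbilical vein endothelial cells co-cultured with peripheral blood mononuclear cells, LPS-stimulated, were dosed with chemical and read 24 h later. CD40 levels were measured by ELISA and fitted bidirectionally against DMSO as negative control and baseline.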

Read-out in experiment [17]: E-selectin (Homo sapiens) (UniProt P16581)
The experiment is described as follows: BSK_LPS_Eselectin: BioMAP Diversity Plus: LPS Assay for Eselectin Biomarker Activity (AID 2283077). Conditions: primary human HUVEC with PBMC; actives raise or lower the signal. The procedure, abridged:
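Human umbilical vein endothelial cells co-cultured with peripheral blood mononuclear cells under LPS stimulation; E-selectin measured by ELISA 24 h after chemical dosing. Activity fitted bidirectionally against DMSO as negative control and baseline.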

Read-out in experiment [18]: Interleukin-8 (IL8), CXCL8 (gene 3576)
The experiment is described as follows: BSK_LPS_IL8: BioMAP Diversity Plus: LPS Assay for Interleukin-8 (IL8) Biomarker Activity (AID 2283078). To be noted: primary human HUVEC with PBMC; actives raise or lower the signal. The procedure, abridged:
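Human umbilical vein endothelial cells co-cultured with PBMC were stimulated with LPS; IL-8 levels were measured by ELISA 24 h after chemical dosing. Activity was fitted bidirectionally against DMSO as negative control and baseline.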

The nature of experiment [19]: BSK_LPS_SRB: Viability Assessment in the BioMAP Diversity Plus: LPS Assay (AID 2283079).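 Also: total protein by sulforhodamine B absorbance as a cytotoxicity measure; measured one day after compound addition; fitted in both directions against DMSO so loss or gain of signal counts.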 To be noted: primary human HUVEC with PBMC. The gist of the method:
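Human umbilical vein endothelial cells co-cultured with PBMC (LPS system) were dosed for 24 h. Total protein was stained with 0.1% sulforhodamine B after 10% TCA fixation, read at 560 nm, and fitted bidirectionally against DMSO baseline.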

Read-out in experiment [20]: Interleukin-1 alpha (IL1a), IL1A (gene 3552)
The experiment is described as follows: BSK_LPS_IL1a: BioMAP Diversity Plus: LPS Assay for Interleukin-1 alpha (IL1a) Biomarker Activity (AID 2283080). Conditions: primary human HUVEC with PBMC; actives raise or lower the signal. The procedure, abridged: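 Human umbilical vein endothelial cells co-cultured with peripheral blood mononuclear cells were LPS-stimulated and exposed to test chemicals for 24 h. IL-1 alpha was quantified by ELISA, with bidirectional curve fitting against DMSO as the negative control and baseline.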

The term AC50 denotes the midpoint of the concentration-response curve, whichever way the signal moves.

E-selectin (Homo sapiens), sequence (P16581 whole entry, looked up): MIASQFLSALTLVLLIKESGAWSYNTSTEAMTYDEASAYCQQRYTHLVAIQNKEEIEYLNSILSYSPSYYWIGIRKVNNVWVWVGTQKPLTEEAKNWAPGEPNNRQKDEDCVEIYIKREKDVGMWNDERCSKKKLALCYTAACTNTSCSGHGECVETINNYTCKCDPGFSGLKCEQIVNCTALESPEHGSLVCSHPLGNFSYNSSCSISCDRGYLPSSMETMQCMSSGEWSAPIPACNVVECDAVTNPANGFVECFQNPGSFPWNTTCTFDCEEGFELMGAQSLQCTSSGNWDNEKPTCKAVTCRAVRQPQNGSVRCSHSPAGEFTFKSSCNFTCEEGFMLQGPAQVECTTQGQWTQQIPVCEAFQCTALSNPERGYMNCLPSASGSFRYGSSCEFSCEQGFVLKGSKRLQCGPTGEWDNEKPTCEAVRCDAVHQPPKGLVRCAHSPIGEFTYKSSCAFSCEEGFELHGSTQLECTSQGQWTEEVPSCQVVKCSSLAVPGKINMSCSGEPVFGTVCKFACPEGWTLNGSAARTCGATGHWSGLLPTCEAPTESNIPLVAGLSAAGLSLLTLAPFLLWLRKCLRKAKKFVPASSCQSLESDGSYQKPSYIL

As for `OCC(F)(F)C(F)(F)C(F)(F)C(F)(F)C(F)(F)C(F)F`, the result in experiment [1], in experiment [2], in [3], in experiment [4], in experiment [5] and in experiment [6] was inactive. The outcome in experiment [7], in experiment [8], in experiment [9], in [10], in experiment [11] and in [12] was inactive. The outcome in experiment [13], in [14], in [15], in experiment [16], in [17] and in [18] was inactive. The result in experiment [19] was inactive.

In the case of `N=C(N)C(F)(F)C(F)(F)C(F)(F)C(F)(F)C(F)(F)C(F)(F)C(F)(F)F`, the AC50 in [1] was 40.9 µM (active) and 37.2 µM (active); in [2] it was 54.4 µM (active); in experiment [4] it was 46 µM (active); in experiment [6], 30 µM (active) and 18 µM (active); in [7], 55.3 µM (active) and 54.2 µM (active); in [16] it was 41.5 µM (active). Further, the AC50 in [18] is 46.8 µM (active); in [19] it was 55.1 µM (active). For the same molecule, the outcome in experiment [2], in experiment [3], in experiment [4], in [5], in experiment [8] and in experiment [9] was inactive. Also, the result in experiment [10], in [11], in [12], in experiment [13], in [15] and in experiment [16] was inactive. In addition, the outcome in experiment [17], in experiment [18] and in experiment [19] was inactive.

Consider `CCN(CC)c1ccc2c(C)cc(=O)oc2c1`, for which the outcome in experiment [1], in [2], in experiment [3], in [4], in [5] and in experiment [7] was inactive. Further, the outcome in [8], in experiment [9], in experiment [10], in experiment [11], in [12] and in experiment [13] was inactive. For the same molecule, the result in experiment [14], in experiment [15], in [16], in [17], in experiment [18] and in experiment [19] was inactive. Further, the AC50 in experiment [6] was 30.5 µM (active).

For the molecule `O=C(O)C=C(C(F)(F)F)C(F)(F)F`, the result in [1], in experiment [2], in experiment [3], in experiment [4], in [5] and in experiment [7] was inactive. The outcome in experiment [8], in [9], in [10], in experiment [11], in experiment [12] and in experiment [13] was inactive. The outcome in experiment [15], in experiment [16], in experiment [17], in experiment [18] and in experiment [19] was inactive. The AC50 in experiment [3] was 0.967 µM (active); in [6], 13.1 µM (active) and 22.2 µM (active); in experiment [7], 22.6 µM (active); in [16] it was 19.6 µM (active).

As for `CCc1ccc(C(c2ccc(CC)cc2)C(Cl)Cl)cc1`, the AC50 in experiment [1] was 26 µM (active); in experiment [2], 13.8 µM (active); in experiment [3] it was 20 µM (active); in experiment [4] it was 31.8 µM (active); in [5], 30.1 µM (active); in experiment [6], 14.2 µM (active). For the same molecule, the AC50 is 12.3 µM (active) in [7]; 13.6 µM (active) in experiment [9]; 29.2 µM (active) in experiment [10]; 20 µM (active) in [11]; 13 µM (active) in experiment [12]; 10.1 µM (active) in [13]. Besides, the AC50 in experiment [14] is 11.9 µM (active); in experiment [16] it was 14.2 µM (active); in experiment [19] it was 25.1 µM (active); in [20], 20 µM (active). In addition, the result in experiment [8], in experiment [15], in experiment [17] and in experiment [18] was inactive.
